KB-V1 cytotox = qHTS assay for MDR1-selective chemotherapeutics: Primary screen using the drug-selected MDR subline cells KB-V1. Potency, µM (doses to about 46.1 µM), actives largely listed as cytotoxic. hit rate 3.4% among 400,000. AID 1347076, 2019. KB-V1 MDR cells viability, CellTiter-Glo, 72 h; note: % is set by controls: 0 for no effect and ±100 for the full control effect; nearly all actives have a fitted effect of over 60% in size
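Potencies derive from concentration-effect curves fitted to normalized luminescence (CellTiter-Glo) of KB-V1 cells treated for 72 h at 37 degrees C in phenol-red-free DMEM containing 10% FBS.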
PINK1 expr mod = A Quantitative High throughput Screen to Identify Chemical Modulators of PINK1 Expression. PINK1 immunofluorescence, high-content cytometry, 24 h. AID 624263, 2012. hit rate 0.2% among 410,000. Potency, µM (series often up to 76.6 µM), inactives show top-dose activation (PINK1 increase), most hits filed as activators; active = well fitted activation curve with a large enough effect; inconclusive = small, poorly fitted or top-dose-only effect; cell line not stated here; note: % of control where 0% means no effect; nearly all actives have a fitted effect of over 65% in size
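Stable cell line, 250 cells/well, 12 h attachment; compounds pinned at 5 concentrations, 24 h; CCCP control. Fixed with nuclear dye, primary antibodies 12 h at 10 degrees C, secondary plus cell stain; laser-scanning cytometer read.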
SW480 rereplic = A quantitative high throughput screen for small molecules that induce DNA re-replication in SW480 colon adenocarcinoma cells; Potency, µM (top dose mostly 46.1 µM), for inactives: top-dose re-replication activation, hits mostly activators; SW480 DNA re-replication, Hoechst DNA content imaging, 48 h; hit rate 1.8% among 340,000; note: % of control where 0% means no effect; nearly all actives have a fitted effect of over 55% in size
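250 cells/well; 23 nL cpd via pin tool; 48 hr, 37 C, 5% CO2; Hoechst 40 min; imager read of total nuclear intensity, ex 405/em 500-530 nm.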
KB-3-1 cytotox = qHTS assay for MDR1-selective chemotherapeutics: Primary screen using the parental adenocarcinoma cell KB-3-1; KB-3-1 viability, CellTiter-Glo ATP luminescence, 72 h; Potency, µM (top dose mostly 46.1 µM), usual class: cytotoxic; hit rate 1.4% among 400,000; AID 1347075, 2019; note: % is set by controls: 0 for no effect and ±100 for the full control effect; nearly all actives have a fitted effect of over 60% in size
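Multi-concentration cytotoxicity screen in KB-3-1 cells grown in DMEM lacking phenol red with 10% FBS. After 72 h at 37 °C with compound, ATP-dependent luminescence was recorded.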
MCF10A rerep = A quantitative high throughput screen for small molecules that induce DNA re-replication in MCF 10a normal breast cells; hit rate 2.9% among 350,000; Potency, µM (titrated, usually from 46.1 µM), without a hit: top-dose activity, positive = re-replication, usual class: activators; MCF 10A DNA re-replication, Hoechst nuclear intensity, 48 h; note: % of control where 0% means no effect; nearly all actives have a fitted effect of over 50% in size
* hit, by the source's call; i = inactive; ? = inconclusive; nt = not tested or not shown; [ ] = dose if it differs, or a comment. Sampled rows, rich in hits. Any-hit rate of the full collection: about 6.7%. Unless noted, calls come from the whole dose curve; as a rule, active = well fitted curve in the direction sought with a large enough effect; inconclusive = small, poorly fitted or top-dose-only effect, or another doubt; inactive = no such curve, though single readings can be large; an effect the other way counts as inactive or inconclusive. Potency is the fitted concentration of half-maximal effect.

SMILES | KB-V1 cytotox | PINK1 expr mod | SW480 rereplic | KB-3-1 cytotox | MCF10A rerep
O=C(CSc1nnc(COc2cccc3cccnc23)o1)N1CCCC1 | ? | 0% | 1% | i | 0%
COc1ccc(-c2c(C(F)(F)F)[nH]n3c(=O)cc(-c4ccccc4)nc23)cc1 | ? | ? | 29µM* | i | 2.6µM*
CC1CCN(S(=O)(=O)c2ccc(C(=O)Nc3ccccc3-c3nc4ccccc4[nH]3)cc2)CC1 | 16µM* | 2% | 1% | ? | 2%
COc1ccc(CNC(=S)Nc2ccccc2)cc1 | i | -1% | ? | i | ?
C=CCN(CC=C)C(=S)NC(=O)/C=C/c1ccc(OC)cc1 | i | 1% | -3% | i | -5%
CN(Cc1ccc(F)cc1)C(=O)C(Cc1ccccc1)NC(=O)c1ccccc1 (stereo not drawn) | 10µM* | 8% | -95% | i | -17%
CC(=O)Nc1ccc(NC2=C(Cl)C(=O)c3ccccc3C2=O)cc1 | ? | -5% | 5.2µM* | 16µM* | ?
Cc1ccc2c(Cl)c(C(=O)Nc3ccc4c(c3)OCO4)sc2c1 | i | 2% | 21µM* | i | ?
CCN(CC)c1nc2c3c(nc4c(c3c1C#N)CC(=O)N4c1ccc(Cl)cc1)NC(C)=N2 | i | 4% | 4% | ? | 9.2µM*
O=C(Nc1ccccc1)Nc1ncc([N+](=O)[O-])s1 | ? | ? | ? | 18µM* | 4%
COc1cc(/C=C/C(=O)Nc2nnc(C(C)(C)C)s2)cc(OC)c1OC | ? | -1% | -8% | i | -1%
O=C(CN1C(=O)CC(c2ccco2)Sc2ccccc21)Nc1ccc(C(F)(F)F)cc1 (stereo not drawn) | ? | 3% | nt | i | nt
Cc1ccccc1NS(=O)(=O)c1ccc(C(=O)N2CCCC2)cc1 | 21µM* | -2% | -5% | i | 3%
O=C(Nc1ccc2oc(-c3ccccc3Cl)nc2c1)c1cncc(Br)c1 | 5.2µM* | ? | ? | ? | 16µM*
C[C@H]1CN([C@@H](C)CO)C(=O)Cc2cc(NC(=O)CCC(F)(F)F)ccc2O[C@H]1CN(C)C(=O)Nc1ccc(F)cc1 | i | 3% | 3% | i | 3%
Cc1nnc(-c2cccc(Br)c2)c2cn(-c3ccccc3Cl)nc12 | ? | 1%[38.3 µM] | -14% | ? | 14%
CCOC(=O)c1ccc(NC(=O)C(=O)NCc2ccccn2)cc1 | i | -1% | -62% | i | -1%
Cc1cccc(CN2[C@H](COCc3ccccc3)C=CS2(=O)=O)c1 | i | -1% | nt | i | nt
O=C(CCc1ccccc1)NC(=S)Nc1cccc(Br)c1 | i | 11% | 0% | i | 16µM*
COc1ccc(CCNC(=O)CSc2ncc3c(n2)-c2cc(Cl)ccc2N(Cc2ccccc2)S3(=O)=O)cc1OC | ? | 3% | nt | i | nt
CCCC1=NN2C(=N)/C(=C\c3cc(C)n(-c4cc(C)cc(C)c4)c3C)C(=O)N=C2S1 | ? | 3% | 1% | i | 21µM*
O=C(O)c1ccc(CNC(=O)C2CCCN2C(=O)OCc2ccccc2)cc1 (stereo not drawn) | i | -1% | -3% | i | -1%
CCOC(=O)c1c(NC(=O)C(NCCN(C)C)c2ccccc2)sc2c1CCCC2 (stereo not drawn) | i | 2% | ? | ? | 18µM*
CS(=O)(=O)N1CCCC(C(=O)NCCc2ccccc2)C1 (stereo not drawn) | i | 0%[38.3 µM] | 16µM* | i | ?
COc1cccc(-n2c(C)cc(/C=C3/C(=N)N4C(=NC3=O)SN=C4S(C)(=O)=O)c2C)c1 | i | 1% | 5% | i | 16µM*
SMILES | KB-V1 cytotox | PINK1 expr mod | SW480 rereplic | KB-3-1 cytotox | MCF10A rerep
COc1ccccc1C1SCCN1S(=O)(=O)c1cccc(C(F)(F)F)c1 (stereo not drawn) | 16µM* | nt | 3% | i | 12%
Cc1ccc(NC(=S)c2nc3ccccc3[nH]2)c(C)c1 | ? | 17% | 1% | 21µM* | ?
COc1ccccc1OCc1ccc(C(=O)Nc2ccccc2)cc1 | i | 5% | -2% | i | 1%
Cn1c2ccccc2c(=O)c2ccc(Cl)cc21 | 13µM* | 0% | nt | ? | nt
Cn1c2ccccc2c(=O)c2ccc(C#Cc3ccc(N)cc3)cc21 | i | 4% | 15µM* | i | ?
Cc1ccc(-c2c[n+](Cc3ccc(Cl)cc3)c3n2CCC3)cc1 | i | -2% | 5% | ? | 2%
COc1c(S(=O)(=O)NCCCn2ccnc2)ccc(Cl)c1Cl | i | 1% | ? | i | 12µM*
CC(C)(C)n1ncc2c(=O)n(CC(=O)NCc3ccccc3)cnc21 | ? | 11% | 21µM* | 7.3µM* | 15µM*
O=C(NCc1ccc(OC(F)(F)F)cc1)c1cccc2c1C(=O)c1ccc(N3CCCC3)cc1S2(=O)=O | i | -1% | 0% | i | 10%
CS(=O)(=O)c1ccccc1C(=O)Nc1ccc(-c2nc3ccccc3[nH]2)cc1 | i | 2% | 6% | i | -4%
Cc1ccc(SCCSc2nc(N)cc(=O)[nH]2)cc1 | 8.2µM* | 1% | -3% | i | 17%
CCc1ccc(OCC(=O)OC(C)C(=O)Nc2ccc(Cl)cn2)cc1 (stereo not drawn) | i | -1% | -9% | i | 5%
COc1ccc2c(c1OC)C(=O)OC2[C@H]1c2c(cc3c(c2OC)OCO3)CCN1C (stereo partly drawn) | nt | nt | 7% | nt | 14%
COc1ccccc1-n1c(SCC(=O)Nc2ccc3c(c2)OCO3)nc2c(c1=O)SCC2 | 7.3µM* | -3% | 1% | i | 17%
O=C(c1ccco1)N1CCN(Cc2ccc(Cl)cc2)CC1 | i | -1% | -1% | i | -1%
COc1cc(-c2nc3ccccn3c2NCc2ccccc2)ccc1SC1CCCCC1 | ? | ? | 29% | ? | 26µM*
CCN(CC)c1ccc(C2NC(=O)c3ccccc3N2)cc1 (stereo not drawn) | 2.3µM* | 16% | 10µM* | 4.1µM* | 5.8µM*
CCNC(=O)C(Sc1ccccc1)c1ccccc1 (stereo not drawn) | i | -5% | -5% | i | 1%
CCCN1C/C(=C/c2ccc3c(c2)OCO3)C(=O)/C(=C/c2ccc3c(c2)OCO3)C1 | ? | -3% | 4.6µM* | 23µM* | ?
CC(C)CNC(=O)c1ccc(NC(=O)c2ccccc2[N+](=O)[O-])cc1 | i | 13% | -53% | i | -38%
CCc1ccc(-c2cn(-c3nc(C)cc(C)n3)c(=N)o2)cc1 | ? | 4% | 0% | 21µM* | 23µM*

Compound activity deposited in PubChem BioAssay by National Center for Advancing Translational Sciences (NCATS).
